Results as given in PubChem BioAssay (NCI).
Compounds without any hit were thinned out: in the full panel of roughly 83,000, 20% have a hit.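 Plates (96-well) were seeded with cells, treated with compound at one concentration, and incubated for 48 hours before percent growth was determined.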 Unmarked numbers belong to inactive results. The source made the active and inactive calls. How the source made its calls: active means growth percent below 10; inactive means the rest.

How the values were obtained:
Experiment in all cases: NCI-60 one-dose screen, 48 h (100 = growth as untreated, 0 = no growth, -100 = all killed)
Conditions in all cases: 10 µM unless noted
HCT-15 colon = test system: HCT-15 colon
HT29 colon = test system: HT29 colon
SNB-75 CNS = test system: SNB-75 CNS
PC-3 prostate = test system: PC-3 prostate
SK-MEL-5 melanoma = test system: SK-MEL-5 melanoma
UACC-62 melanoma = test system: UACC-62 melanoma
LOX IMVI melanoma = test system: LOX IMVI melanoma
SK-MEL-28 melanoma = test system: SK-MEL-28 melanoma
SK-MEL-2 melanoma = test system: SK-MEL-2 melanoma
EKVX NSCLC = test system: EKVX NSCLC
SN12C renal = test system: SN12C renal
UO-31 renal = test system: UO-31 renal
TK-10 renal = test system: TK-10 renal
ACHN renal = test system: ACHN renal
CAKI-1 renal = test system: CAKI-1 renal
A498 renal = test system: A498 renal
CCRF-CEM leukemia = test system: CCRF-CEM leukemia
MOLT-4 leukemia = test system: MOLT-4 leukemia
SNB-19 CNS = test system: SNB-19 CNS
U251 CNS = test system: U251 CNS

SMILES	growth (HCT-15 colon)	growth (HT29 colon)	growth (SNB-75 CNS)	growth (PC-3 prostate)	growth (SK-MEL-5 melanoma)	growth (UACC-62 melanoma)	growth (LOX IMVI melanoma)	growth (SK-MEL-28 melanoma)	growth (SK-MEL-2 melanoma)	growth (EKVX NSCLC)	growth (SN12C renal)	growth (UO-31 renal)	growth (TK-10 renal)	growth (ACHN renal)	growth (CAKI-1 renal)	growth (A498 renal)	growth (CCRF-CEM leukemia)	growth (MOLT-4 leukemia)	growth (SNB-19 CNS)	growth (U251 CNS)
Cc1cc(-c2nc3ccccc3s2)ccc1NC(=O)COc1ccc(Cl)cc1	92.7%	101%	84.4%	83.2%	98.8%	96.1%	94.5%	114%	104%	78.9%	88.3%	69%	53.7%	95.5%	84.5%	106%	106%	94.5%	–	–
O=[N+]([O-])c1c(F)cccc1Nc1cccc(F)c1	104%	97.5%	81.6%	103%	101%	–	102%	118%	103%	103%	–	78.3%	113%	101%	101%	80.8%	–	93.8%	–	–
Clc1nc(Cl)c2c3c(sc2n1)CCCC3	26.7%	11.3%	89%	63.8%	50.8%	92.9%	13.4%	55.1%	20%	89.8%	27.5%	65.6%	91%	45.1%	64.2%	127%	10.7%	-27.8% (active)	–	–
CCN(CC)CC(O)c1cc(-c2ccc(Cl)cc2)nc2c(C)c(Cl)ccc12 (centres undefined)	-86.9% (active)	-100% (active)	-39.7% (active)	-68.4% (active)	-96.6% (active)	-92.3% (active)	-94.7% (active)	-85.5% (active)	-68.8% (active)	-63.1% (active)	-86.4% (active)	-78.8% (active)	-92.5% (active)	-93.2% (active)	-100% (active)	-36.4% (active)	-37.4% (active)	-72.4% (active)	–	–
COc1cc(NCCCCN=C(N)NC(N)=NC(C)C)c2ncccc2c1	122%	53.9%	–	22.9%	17%	77%	46.6%	86.4%	43.7%	68%	32.6%	71.6%	90.4%	108%	116%	133%	48.8%	54.1%	55.9%	50%
CCCCCn1cnc2c(=S)nc[nH]c21	107%	114%	90.2%	98%	93.5%	109%	107%	106%	121%	108%	117%	99.1%	116%	109%	115%	107%	97.1%	104%	–	–
O=C(/C=C\c1cccc([N+](=O)[O-])c1)c1ccccc1	21%	4.18% (active)	77.6%	40.7%	76.3%	71.9%	3.66% (active)	5.24% (active)	100%	96.9%	97.2%	-64.5% (active)	68.1%	-50.1% (active)	84.4%	91.4%	-23.9% (active)	18.9%	–	–
C/C(Cc1ccc(Cl)cc1)=C(\c1ccc(OCCN2CCCCCC2)cc1)c1ccc(OC(=O)C2CCCCC2)cc1	39%	18.4%	–	51.5%	83.5%	68.1%	65.8%	61.2%	81.6%	81%	67%	40.9%	84.1%	87%	80.8%	82%	55.3%	25.6%	77.6%	45%
c1ccc2c(Nc3cccc4ccccc34)cccc2c1	35.1%	15.8%	20.8%	65.2%	71%	23.7%	52.6%	61.5%	38.6%	78.1%	–	41.3%	81.3%	79.1%	40.3%	81.2%	59.8%	30.5%	–	–
CN1CCN(Cc2ccc(NC(=O)c3[nH]ncc3Nc3ncnc4[nH]ccc34)cc2)CC1	15.6%	1.32% (active)	-39.1% (active)	5.02% (active)	-25.4% (active)	6.54% (active)	-67% (active)	2.8% (active)	-12.3% (active)	13%	–	3.55% (active)	-61.8% (active)	5.97% (active)	-1.63% (active)	-59% (active)	4.71% (active)	-20.9% (active)	–	–
CN1CCN(Cc2ccc(NC(=O)c3[nH]ncc3Nc3ccnc4ccsc34)cc2)CC1	66.4%	30.1%	20.5%	34%	38.4%	64.1%	0.622% (active)	54.9%	64.9%	41.1%	21.3%	44.5%	58.6%	13.5%	59.3%	17%	11%	2.39% (active)	–	–
COc1cccc(NC(=O)c2sc3nc4c(cc3c2N)CN(Cc2ccccc2)CC4)c1	42.2%	44.5%	-19.7% (active)	71.1%	62.6%	35.1%	67.4%	76.8%	66.8%	–	74%	42.9%	79.7%	54%	–	42.8%	60.9%	65.1%	–	–
C/C(=C(/c1ccc(O)cc1)c1ccc(OCCN2CCCC2)cc1)c1ccccc1	34.6%	-10.7% (active)	–	48.1%	-65.8% (active)	-29.3% (active)	-50.2% (active)	-40.8% (active)	63.1%	62.5%	72.4%	55.3%	79.6%	68.5%	65.1%	80.5%	60.7%	-1.64% (active)	73.5%	35.1%
O=C(CN1CCN(c2cc3c(cc2F)c(=O)c(C(=O)O)cn3C2CC2)CC1)Nc1cc(=O)[nH]c(=O)[nH]1	96.1%	102%	–	99%	98.9%	96%	101%	101%	107%	92%	97.7%	79.7%	100%	100%	95.4%	100%	109%	102%	97.4%	106%
CCOC(=O)C(C#N)C1CCCCC1 (centres undefined)	95.9%	108%	97.9%	80.7%	103%	75.6%	92.4%	108%	107%	94.9%	79.6%	91.1%	91.5%	99.4%	75.5%	117%	87.2%	79.3%	–	–
CC[C@H](CO)Nc1nc(NCc2ccccc2)n2ncc(C(C)C)c2n1	2.45% (active)	3.07% (active)	-73.4% (active)	–	-17.6% (active)	-41.8% (active)	4.45% (active)	-16.9% (active)	11.1%	0.263% (active)	17.1%	10%	15.6%	4.26% (active)	9.58% (active)	-21% (active)	-0.868% (active)	-12.9% (active)	–	5.23% (active)
CCN(CC)CCCC(C)Nc1ccnc2c(OC)cccc12 (centres undefined)	120%	107%	–	104%	111%	114%	107%	119%	127%	112%	101%	87.4%	120%	122%	101%	135%	94.3%	102%	113%	102%
